Assay outcomes deposited in PubChem BioAssay by National Center for Advancing Translational Sciences (NCATS).
LDHA block – qHTS assay for inhibitors of human lactate dehydrogenase. purified LDHA, NADH/diaphorase-resazurin fluorescence; active compounds read low. activity change, % (values are at about 110 or 230 µM). hit rate 0.15% among 480,000. AID 1347041, 2019; in the data active = activity change below about -30%; inconclusive = mostly about -25% to -30%
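Human LDH5 (2 nM) was incubated with 0.06 mM NADH and 0.2 mM pyruvate for 5 min at room temperature in Tris pH 7.4. Remaining NADH was coupled through diaphorase/resazurin, and resorufin fluorescence was read at 0 and 20 min.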
Abeta yeast res – qHTS for compounds that reverse cellular toxicity of Amyloid beta (A-beta) peptide in yeast: Primary Screen; yeast expressing A-beta42, growth rescue, OD600, 48 h; response scale: 0% DMSO, 100% iron-clioquinol control; Potency, µM (highest dose often 46.1 µM), actives largely listed as activators; hit rate 0.063% among 410,000; AID 1347071, 2019; also: nearly all actives have a fitted effect of over 55% in size
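Growth rescue measured by 600 nm absorbance after 48 h yeast culture at 30 C with compound. Values normalized between DMSO and an equimolar ferric chloride plus clioquinol control.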
TDP43 rescue – qHTS of TDP-43 Inhibitors. TDP-43 expressing yeast growth rescue, BacTiter-Glo, 24 h. AID 652104, 2013. hit rate 1.8% among 410,000. Potency, µM (top dose mostly 46.1 µM), actives largely listed as activators; also: nearly all actives have a fitted effect of over 50% in size
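Readout is BacTiter-Glo luminescence of cell growth, so inhibitors register as activators. TDP-43-expressing yeast at OD600=0.02 in galactose medium, after raffinose pregrowth to mid-log, were incubated with compound for 24 hr at 30 deg C.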
FUS suppressor – qHTS for Suppressors of FUS Proteinopathy: Primary screen using FUS-linked yeast assay | S. cerevisiae FUS-expressing, growth rescue, OD600, 24 h | AID 1347120, 2019 | hit rate 0.24% among 390,000 | Potency, µM (top dose mostly 76.6 µM), most hits filed as activators; also: nearly all actives have a fitted effect of over 55% in size
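Yeast expressing FUS under galactose induction, OD 0.005 in 2% galactose medium; compounds in a dilution series, 24 h at 30C. Growth rescue by absorbance at 600 nm; CP55940 positive control, DMSO negative.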
aSyn rescue – qHTS of alpha-syn Inhibitors; Yeast expressing alpha-synuclein, growth rescue, BacTiter-Glo, 24 h; Potency, µM (doses to about 46.1 µM), usual class: activators; hit rate 0.14% among 370,000; AID 652106, 2013; also: nearly all actives have a fitted effect of over 65% in size
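Rescue of yeast growth: cells expressing toxic alpha-synuclein, induced in galactose at OD600 0.02, incubated with compound 24 h at 30 C. ATP luminescence quantified growth; inhibitors of toxicity appear as activators.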
PTHR1 agonist – qHTS for PTHR1 Agonists: Primary Screen; Parathyroid hormone/parathyroid hormone-related peptide receptor (Homo sapiens), Q03431; HEK293 GP2 PTHR1 cells, GloSensor cAMP luminescence, 1 h; Potency, µM (doses to about 115 µM), most hits filed as activators; hit rate 0.075% among 410,000; AID 743266, 2014; also: nearly all actives have a fitted effect of over 55% in size
Target sequence (Q03431 whole entry, looked up): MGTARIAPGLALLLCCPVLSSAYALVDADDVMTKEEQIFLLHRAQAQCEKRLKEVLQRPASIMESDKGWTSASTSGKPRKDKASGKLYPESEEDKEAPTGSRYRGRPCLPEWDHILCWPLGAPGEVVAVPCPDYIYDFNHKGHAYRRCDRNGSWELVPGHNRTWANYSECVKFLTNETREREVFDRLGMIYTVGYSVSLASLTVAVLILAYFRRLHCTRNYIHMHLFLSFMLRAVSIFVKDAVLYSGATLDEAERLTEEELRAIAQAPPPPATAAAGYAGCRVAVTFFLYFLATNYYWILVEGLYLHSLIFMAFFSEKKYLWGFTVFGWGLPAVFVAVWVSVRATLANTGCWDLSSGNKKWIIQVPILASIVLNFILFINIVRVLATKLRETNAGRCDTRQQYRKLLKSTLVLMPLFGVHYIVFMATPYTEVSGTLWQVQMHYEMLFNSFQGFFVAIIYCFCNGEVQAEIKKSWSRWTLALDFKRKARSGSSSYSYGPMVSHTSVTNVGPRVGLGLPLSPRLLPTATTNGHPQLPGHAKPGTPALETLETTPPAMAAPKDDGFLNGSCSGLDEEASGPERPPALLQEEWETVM
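HEK-293-derived GP2 cells expressing PTHR1 and a GloSensor cAMP reporter, 3,000/well, plated overnight, given luciferin plus IBMX (each 0.5 mM as added) for 1 h at 37 °C, then compound for 1 h at 37 °C. Luminescence was read after 15 min at room temperature.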
Each line names hits and unclear results; the compound was inactive in the other large screens. Shown are actives, neighbours in structure and some others; about 1.9% of the full set was active somewhere. Unless noted, calls follow the shape of the dose curve; as a rule, active = well fitted curve in the direction sought with a large enough effect; inconclusive = small, poorly fitted or top-dose-only effect, or another doubt; inactive = no such curve, though single readings can be large; an effect the other way counts as inactive or inconclusive.

Cc1ccc(C23CC4CC(CC(NC(=O)NN)(C4)C2)C3)cc1	TDP43 rescue inconclusive (no result: Abeta yeast res)
CCc1ccccc1NC(=O)c1ncoc1-c1cccc(C)c1	none (no result: Abeta yeast res, TDP43 rescue, FUS suppressor, aSyn rescue, PTHR1 agonist)
CC(=O)c1ccc(NC(=S)N2c3ccccc3CC2C)cc1 (stereo not given)	TDP43 rescue 15.8µM, aSyn rescue inconclusive
O=C(CNC(=O)c1ccc2c(c1)OCO2)Nc1ccc2c(c1)Cc1ccccc1-2	none (no result: Abeta yeast res, TDP43 rescue, FUS suppressor, aSyn rescue, PTHR1 agonist)
CN1CCN(c2cnn(Cc3ccc(F)cc3)c(=O)c2Cl)CC1	none (no result: Abeta yeast res, TDP43 rescue, FUS suppressor, aSyn rescue, PTHR1 agonist)
O=C1Cc2ccccc2C(=O)N1CCc1ccccc1	TDP43 rescue 13µM
COC(=O)Cc1c(C)c2ccc(O)cc2oc1=O	LDHA block -30 (no result: Abeta yeast res, TDP43 rescue, FUS suppressor, aSyn rescue, PTHR1 agonist)
CC(C)NC(=O)/C(=N\O)c1ccccc1	none
Cc1cc(Cl)cc(Cl)c1OCC(=O)NCc1ccco1	TDP43 rescue 14µM
O=C1N(Cc2ccccc2Cl)c2ccccc2C1(O)c1c[nH]c2ccccc12 (stereo not given)	TDP43 rescue 16µM, FUS suppressor inconclusive (no result: aSyn rescue)
CC(C)(C)OC(=O)NCCCCCc1nnc(SCc2ccccc2)o1	TDP43 rescue 35.5µM
Cc1cccc2c1nc(-c1ccccc1)n1nnnc21	none
Cc1nn2c(COc3ccc(NC(=O)c4ccccc4Cl)cc3)nnc2c2ccccc12	FUS suppressor 22µM, aSyn rescue inconclusive
C#CCSc1nc(C)cc(C(=O)OCC)c1C#N	TDP43 rescue 14µM
Cc1ccccc1-c1cc2nc(NCc3ccncc3)n(C)c(=O)c2s1	none
COc1ccc(NC(=O)/C(Cl)=C(/Cl)S(=O)Cc2ccccc2)cn1 (stereo not given)	TDP43 rescue 3.55µM (no result: FUS suppressor)
O=C(Nc1cccnc1)C1Cc2c(-c3ccccc3Oc3ccccc3)ccnc2O1 (stereo not given)	TDP43 rescue 28µM
CC(=O)N/N=C/c1cc(Cl)ccc1OCCCOc1cc(C)ccc1C(C)C	none (no result: Abeta yeast res, TDP43 rescue, FUS suppressor, aSyn rescue, PTHR1 agonist)
CCc1ccc(S(=O)(=O)Nc2cccc(-c3ccc(OC)nn3)c2)s1	TDP43 rescue 18µM, FUS suppressor inconclusive (no result: aSyn rescue)
CC(=O)NCCNc1nc2cc(-c3ccccc3CO)sc2c(=O)n1C	TDP43 rescue 35µM, aSyn rescue inconclusive
COc1ccc(OCCn2cc(C=O)c3ccccc32)cc1	TDP43 rescue 10µM
N#Cc1c2n(c3c(=O)n(Cc4ccc(Cl)cc4)cnc13)CCCCC2	TDP43 rescue 20µM
O=C(/C(=N/O)c1ccccc1)c1ccccc1	TDP43 rescue 22.4µM
O=C(Nc1ccccc1)c1cc(C2CCCN(C(=O)CCc3ccccc3)C2)on1 (stereo not given)	TDP43 rescue 18µM
Cc1ccc(C(=O)NCC#N)cc1	none
O=C1CC(c2ccccc2)Sc2ccccc2N1 (stereo not given)	TDP43 rescue 11µM (no result: aSyn rescue)
Cn1nc(C(=O)N2CCN(c3cccc(Cl)c3)CC2)c2c1-c1ccccc1S(=O)(=O)C2	TDP43 rescue 22µM, FUS suppressor inconclusive
CC(=O)Nc1cccc(NC(=O)CSCc2nc3ccccc3c(=O)[nH]2)c1	none (no result: Abeta yeast res, TDP43 rescue, FUS suppressor, aSyn rescue, PTHR1 agonist)
O=C(Nc1ccc(F)cc1F)N1CCCC(c2nc(-c3ccc(F)cc3)no2)C1 (stereo not given)	TDP43 rescue 13µM, FUS suppressor inconclusive
CCc1ccc(N2C(=O)CS(=O)(=O)C23C(=O)N(Cc2ccccc2C)c2ccccc23)cc1 (stereo not given)	none (no result: Abeta yeast res, TDP43 rescue, FUS suppressor, aSyn rescue, PTHR1 agonist)
COc1ccc(-c2cc(C(=O)NC(C)(CO)CO)c3ccccc3n2)cc1	none (no result: Abeta yeast res, TDP43 rescue, FUS suppressor, aSyn rescue, PTHR1 agonist)
